Measurements from PubChem BioAssay.
Calls of active or inactive are those of the source.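 Rule for the calls, unless noted: active = fluorescence slope higher than the sample average by over 3 SD (cut at about -0.22 in these data, passing the limit was not always enough); inactive = the rest.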

Columns and labels:
[1] = inhibitors of TNFa-induced NFkB p65 translocation, primary screen, imaging, HUVEC, MLSMR starter and 10KST1 sets (AID 438;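 active = inhibition above 20% together with a positive visual image hit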;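 note: compound added about 3h40 before a 20 min TNFalpha stimulation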;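 for inhibition: signal is the nuclear over cytoplasmic p65 intensity ratio per well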); settings: HUVEC TNFa-induced p65 nuclear translocation; cell count: measured here: nuclei count (cytotoxicity indicator), at 2.08 µM; inhibition: at 2 µM, stronger effect = higher value, 0% TNFa-plus-vehicle, 100% no-TNFa wells
[2] = inhibitors of mutant huntingtin aggregation, primary screen, imaging, exon1htt(103Q)mCFP cells, high-content imaging (AID 483;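 active = visual image review flags a hit and inhibition of aggregation exceeds 20%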;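 note: compound exposure lasted 3 days before fixation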;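 for nuclei count: percent of the per-plate median nuclei count of sample wells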); settings: exon1htt(103Q)mCFP cell line, aggregate imaging, at 2 µM; inhibition of aggregation: stronger effect = higher value; nuclei count: measured here: cell count, toxicity
[3] = inhibitors of E-selectin induction by TNFa, primary screen, imaging, HUVEC, immunofluorescence, MLSMR starter and 10KST1 sets (AID 487;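 active = visually confirmed hit in the image check and inhibition above 20%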;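 for inhibition: signal is fraction of cell area covered by stained E-selectin grains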;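 for nuclei count: 100% = median nuclei count of all wells on the same plate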); settings: HUVEC TNFalpha-induced E-selectin immunofluorescence imaging, at 2 µM; inhibition: stronger effect = higher value; nuclei count: measured here: cell number, toxicity
[4] = molecular target: Voltage-gated potassium channel subunit beta-2 (Rattus norvegicus) (UniProt P62483); test: KvBeta enzyme negative modulators, primary screen, biochemical, NADPH fluorescence (AID 622); settings: recombinant KvBeta, 4-cyanobenzaldehyde reduction, at 10 µM, stronger effect = higher value;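 note: slope of raw intensity against log time taken from 70 to 1610 s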
[5] = molecular target: Voltage-gated potassium channel subunit beta-2 (Rattus norvegicus) (UniProt P62483); test: KvBeta positive modulators, primary screen, biochemical, NADPH fluorescence (AID 623;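 active = NADPH fluorescence slope more negative than the mean of all samples by about 3 SD, 99.7% confidence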;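 note: fluorescence intensity change per second fitted from 20 to 320 s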); settings: Recombinant KvBeta, NADPH fluorescence decrease slope, 10 min; at 10 µM; stronger effect = lower value
[6] = molecular target: Alpha-2C adrenergic receptor (Homo sapiens) (UniProt P18825); test: modulators of alpha2C/GIRK thallium flux, primary screen, cell-based, HEK293 alpha2C/GIRK1/2 (AID 624;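 active = fluorescence slope after compound addition differing from the mean of all screened samples at 99.7% confidence, in either direction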;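 note: slope of fluorescence ratio to pre-addition baseline per second over 15 to 24 s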); settings: thallium flux BTC fluorescence, at 10 µM, actives lie on both sides
[7] = inhibitors of Sendai virus-induced IRF3 signaling, primary screen, TLR/RLR signaling modifier project, cell-based, Sendai virus stimulus, luciferase, 10K MLSCN set (AID 602276;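 active = inhibition at or above 50% at 10 µM; inactive = inhibition below 50%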;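 note: firefly luciferase from ISG56 promoter only with Renilla not read in this screen; 0% = Sendai virus plus DMSO and 100% = medium plus DMSO without virus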); settings: HEK293 RL24 IRF3 luciferase reporter, at 10 µM, stronger effect = higher value
[8] = inhibitors of poly I:C-induced TLR3 signaling, primary screen, cell-based, poly I:C stimulus, luciferase, 10K MLSCN set (AID 602277;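 active = inhibition of the reporter signal at or above 50%; inactive = inhibition below 50%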); settings: HEK293-TLR3 RL24 IRF3 luciferase reporter, at 10 µM, stronger effect = higher value

Sequence of Voltage-gated potassium channel subunit beta-2 (Rattus norvegicus) (P62483 whole entry, looked up): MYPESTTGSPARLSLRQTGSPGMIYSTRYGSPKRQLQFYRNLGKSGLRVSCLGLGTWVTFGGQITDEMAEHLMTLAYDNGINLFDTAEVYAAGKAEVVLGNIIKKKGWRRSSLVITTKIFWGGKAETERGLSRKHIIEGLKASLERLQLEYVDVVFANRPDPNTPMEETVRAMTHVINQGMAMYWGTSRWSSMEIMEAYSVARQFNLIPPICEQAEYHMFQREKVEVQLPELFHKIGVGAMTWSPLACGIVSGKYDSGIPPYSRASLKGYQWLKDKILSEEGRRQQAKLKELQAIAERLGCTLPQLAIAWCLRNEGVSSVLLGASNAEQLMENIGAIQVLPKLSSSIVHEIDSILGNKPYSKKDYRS
Sequence of Alpha-2C adrenergic receptor (Homo sapiens) (P18825 whole entry, looked up): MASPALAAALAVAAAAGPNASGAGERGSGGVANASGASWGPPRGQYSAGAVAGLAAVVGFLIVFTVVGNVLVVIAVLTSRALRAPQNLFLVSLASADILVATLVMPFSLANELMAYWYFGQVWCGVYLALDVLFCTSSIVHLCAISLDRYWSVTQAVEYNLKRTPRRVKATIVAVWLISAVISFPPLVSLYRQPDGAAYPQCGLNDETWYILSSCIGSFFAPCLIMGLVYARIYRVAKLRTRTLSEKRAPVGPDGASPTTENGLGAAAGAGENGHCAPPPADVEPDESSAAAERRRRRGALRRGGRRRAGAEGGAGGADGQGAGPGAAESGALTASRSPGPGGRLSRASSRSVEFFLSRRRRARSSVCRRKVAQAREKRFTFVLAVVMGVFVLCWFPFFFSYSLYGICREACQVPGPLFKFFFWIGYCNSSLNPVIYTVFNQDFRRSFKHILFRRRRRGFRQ

CC(C)CC1NC(=O)N(CC(=O)N2CCN(S(=O)(=O)c3ccc(Cl)cc3)CC2)C1=O (stereo not drawn)
cell count [1]: 716 | inhibition [1]: 4% (inactive) | inhibition of aggregation [2]: 11.8% (inactive) | nuclei count [2]: 93% | inhibition [3]: -35.6% (inactive) | nuclei count [3]: 76.3% | fluorescence slope [4]: -0.416 (inactive) | NADPH fluorescence slope [5]: 4.2e-06 (inactive) | slope [6]: 0.00417 (inactive) | inhibition [7]: 15.2% (inactive) | inhibition [8]: -5.28% (inactive)

O=C(NCCN1CCCCCC1)c1ccc(CS(=O)(=O)c2ccc(Br)cc2)o1
cell count [1]: 591 | inhibition [1]: -0.5% (inactive) | inhibition of aggregation [2]: -28.3% (inactive) | nuclei count [2]: 98.6% | inhibition [3]: -63.4% (inactive) | nuclei count [3]: 103% | fluorescence slope [4]: -0.445 (inactive) | NADPH fluorescence slope [5]: 1.2e-05 (inactive) | slope [6]: 0.00438 (inactive) | inhibition [7]: -15.7% (inactive) | inhibition [8]: 16.4% (inactive)

O=C(O)C1CC=CCC1C(=O)Nc1cccc(C(=O)N2CCCCC2)c1 (stereo not drawn)
cell count [1]: 419 | inhibition [1]: 6.1% (inactive) | inhibition of aggregation [2]: -11.9% (inactive) | nuclei count [2]: 109% | inhibition [3]: -158% (inactive) | nuclei count [3]: 115% | fluorescence slope [4]: -0.427 (inactive) | NADPH fluorescence slope [5]: -4.3e-05 (inactive) | slope [6]: 0.00595 (inactive) | inhibition [7]: 0.562% (inactive) | inhibition [8]: -0.512% (inactive)

CCOc1cc(-c2nc3ccccn3c2NCC2CCCO2)ccc1O (stereo not drawn)
cell count [1]: 406 | inhibition [1]: -0.9% (inactive) | inhibition of aggregation [2]: -2.6% (inactive) | nuclei count [2]: 94.3% | inhibition [3]: -97% (inactive) | nuclei count [3]: 83.1% | fluorescence slope [4]: -0.091 (active) | NADPH fluorescence slope [5]: -2.7e-05 (inactive) | slope [6]: 0.00327 (inactive) | inhibition [7]: -9.84% (inactive) | inhibition [8]: -3.91% (inactive)

O=C(c1ccc2c(c1)c(=O)oc1ccccc12)N1CCCCC1
cell count [1]: 206 | inhibition [1]: 0.3% (inactive) | inhibition of aggregation [2]: 15.8% (inactive) | nuclei count [2]: 87.8% | inhibition [3]: 19.4% (inactive) | nuclei count [3]: 90.7% | fluorescence slope [4]: -0.363 (inactive) | NADPH fluorescence slope [5]: 1.9e-05 (inactive) | slope [6]: 0.00354 (inactive) | inhibition [7]: -50.7% (inactive) | inhibition [8]: -130% (inactive)

CCOC(=O)Cc1csc(NC(=O)CN(C)S(=O)(=O)c2ccc3c(c2)CCC(=O)N3)n1
cell count [1]: 585 | inhibition [1]: 12.6% (inactive) | inhibition of aggregation [2]: -126% (inactive) | nuclei count [2]: 29.2% | inhibition [3]: 40.4% (inactive) | nuclei count [3]: 111% | fluorescence slope [4]: -0.521 (inactive) | NADPH fluorescence slope [5]: -3.1e-05 (inactive) | slope [6]: 0.00704 (inactive) | inhibition [7]: 25.7% (inactive) | inhibition [8]: 21.7% (inactive)

Cc1ccc(N(C)C(=O)N2CCN(c3ccccn3)CC2)cc1
cell count [1]: 525 | inhibition [1]: -0.8% (inactive) | inhibition of aggregation [2]: 30.2% (inactive) | nuclei count [2]: 59.5% | inhibition [3]: -41% (inactive) | nuclei count [3]: 97.6% | fluorescence slope [4]: -0.59 (inactive) | NADPH fluorescence slope [5]: -2.8e-05 (inactive) | slope [6]: 0.00868 (inactive) | inhibition [7]: 5.03% (inactive) | inhibition [8]: 27.2% (inactive)

CCCNC(=O)c1ccccc1C(=O)NCCC
cell count [1]: 386 | inhibition [1]: -1.6% (inactive) | inhibition of aggregation [2]: 23.1% (inactive) | nuclei count [2]: 94.4% | inhibition [3]: -3.9% (inactive) | nuclei count [3]: 115% | fluorescence slope [4]: -0.53 (inactive) | NADPH fluorescence slope [5]: 0.000133 (inactive) | slope [6]: 0.00613 (inactive) | inhibition [7]: 15.6% (inactive) | inhibition [8]: 18% (inactive)
